High-throughput results as filed in PubChem.
Shown is part of a subset that was picked to be rich in hits.
RmlC RmlD mix: inhibitors of RmlC and RmlD coupled enzymes; RmlC/RmlD coupled enzyme inhibition, 384-well mixture HTS; inhibition, % at 5.5 µM; actives 0.39% (n = 110,000); in the data active means inhibition above about 30%, passing the limit was not always enough; inconclusive means no clear call, values can overlap the other calls
HIV RNase H inh-1: inhibitors of HIV-1 reverse transcriptase RNase H; RT-RNase H RNA/DNA duplex cleavage, fluorescence; P04585; actives 1.9% (n = 65,000); AID 565; inhibition, % at 10 µM; in the data active means inhibition above about 50%
HIV RNase H inh-2: confirmation of HIV-1 reverse transcriptase RNase H inhibitors; Recombinant RT RNase H, fluorescent RNA/DNA duplex cleavage; inhibition, % at 10 µM; shares compounds with HIV RNase H inh-1; actives 39% (n = 1,000); in the data active means inhibition above about 48%; inconclusive means no clear call, values can overlap the other calls
* marks the source's active call; other numbers are inactive results; i = inactive; u = inconclusive; x = no result shown.

SMILES	RmlC RmlD mix	HIV RNase H inh-1	HIV RNase H inh-2
COCCNC(=O)CSc1nc2cc(OC)c(OC)cc2c(=O)n1Cc1ccco1	6	-19	x
CCCc1cc(-n2ccnc2C)n2c(nc3ccccc32)c1C#N	x	-8	x
CCOC(=O)c1sc(N)c(C#N)c1CSc1nnc(C2CCCCC2)n1N	6	16	x
Nc1c(S(=O)(=O)c2cccs2)c2nc3ccccc3nc2n1Cc1cccs1	13	4	x
O=C(NCCO)c1ccc2nc(-c3ccco3)c(-c3ccco3)nc2c1	13	x	x
CCOC(=O)c1c(NC(=O)c2cc(C3CC3)on2)sc(C(C)=O)c1C	x	68*	51
Cc1ccc(C(=O)COC(=O)CNS(=O)(=O)c2ccccc2)cc1[N+](=O)[O-]	6	x	x
Cc1cc(NC(=O)c2cc(C)on2)n(-c2ccccc2)n1	x	75*	50
CCOc1ccc(NS(=O)(=O)c2cc(OC)ccc2OC)cc1	-4	x	x
O=C(c1c(F)c(F)c(F)c(F)c1F)N1CCc2ccccc21	-63	0	x
COC(=O)N(c1ccccc1)P1(=S)OCCO1	66	90*	54*
Cc1cccc(N(CC(=O)N/N=C/c2cc([N+](=O)[O-])ccc2Cl)S(C)(=O)=O)c1C	-18	x	x
Nc1ccc(CN2CCN(c3ccc4ccccc4n3)CC2)cc1	x	-7	x
O=C(NC1CCCC1)c1ccc2nc(-c3ccco3)c(-c3ccco3)nc2c1	x	83*	4
COC(=O)c1cccc(S(=O)(=O)N2CCOCC2)c1	9	x	x
CC(C)n1c(SCC(N)=O)nc2c1c(=O)[nH]c(=O)n2C	11	61*	4
CC(=O)c1ccc(NC(=O)CSc2nnc(Cn3c(=O)sc4ccccc43)n2C)cc1	8	-5	x
CC(C)(C)Nc1nc(OCC(F)(F)F)nc(OCC(F)(F)F)n1	-6	-3	x
CCN1CCN(Cc2c(O)c(Cl)cc3c(C)cc(=O)oc23)CC1	u	1	x
Cc1cc2nc(-c3ccc(SCC(=O)N4CCOCC4)nc3)[nH]c2cc1C	11	7	x
CC(=O)N(Cc1cc(=O)[nH]c2ccccc12)c1ccccc1	-8	-4	x
O=c1/c(=C/c2ccccn2)sc2nc3ccccc3n12	x	60*	79*
S=C(c1ccc(-c2ccccc2Cl)o1)N1CCOCC1	-17	95*	51*
c1ccn2c(CNc3ncnc4sccc34)nnc2c1	4	-5	x
O=C(c1ccc(-c2cccc(C(F)(F)F)c2)o1)N1CCOCC1	-10	-32	x
SMILES	RmlC RmlD mix	HIV RNase H inh-1	HIV RNase H inh-2
Cc1cnc(C(=O)OCC(=O)c2csc(N3CCCCC3)n2)cn1	11	6	x
CCc1ccc(OCC(=O)Nc2ccc(-c3nc4ccccc4o3)c(O)c2)cc1	-195	68*	u
COC(=O)c1sc2nc(-c3ccco3)ccc2c1N	-20	79*	34
COc1ccc2[nH]c(=O)c(CN(C3CCCCC3)C(c3nnnn3Cc3ccco3)C(C)C)cc2c1 (stereo not drawn)	x	51*	55*
CCOc1ccc(C(=O)N2CCC(C(=O)c3ccc4c(c3)OCCO4)CC2)cc1	9	-27	x
Cc1ccc2nc(-c3cccc(S(=O)(=O)N(C)C)c3)cn2c1	10	-9	x
CCC1S/C(=N/C(=O)NC2CCCCC2)NC1=O (stereo not drawn)	-5	x	x
CC(C)[C@@]1(NC(=O)[C@@H]2C=C3c4cccc5[nH]cc(c45)C[C@H]3N(C)C2)O[C@@]2(O)[C@@H]3CCCN3C(=O)[C@H](Cc3ccccc3)N2C1=O	x	55*	x
COC(=O)c1ccc(CN2C(=O)NC3(CCCCC3C)C2=O)o1 (stereo not drawn)	i	-1	x
O=c1ccc2cc3c([nH]c4ccc(Br)cc43)oc-2c1O	10	88*	58*
O=C(Nc1ccc2nc(-c3ccc(Br)o3)[nH]c2c1)c1cccs1	0	71*	2
S=C(c1ccc(-c2ccc(Cl)cc2)o1)N1CCCCC1	9	x	x
CCOC(=O)C1=C(CSc2nc(-c3ccccc3)ccc2C#N)OC(N)=C(C#N)C1c1ccccc1 (stereo not drawn)	30	x	x
CCCc1nnc(NC(=O)Cn2cnc3ccccc3c2=O)s1	-16	x	x
CSCSC1=C(C#N)C(c2ccccc2Cl)C(C(C)=O)=C(C)N1 (stereo not drawn)	-3	70*	42
CCCn1cnc2c1c(=O)n(CCCCC(C)=O)c(=O)n2C	-61	x	x
CC1(C)Cc2ccccc2-c2nnc(SCC(=O)Nc3nc4ccccc4s3)n21	-6	-3	x
CC(O)c1nc2ccccc2n1CCOc1ccccc1 (stereo not drawn)	4	x	x
CCOC(=O)c1c(N)sc(=S)c2c1CCC2	0	48	x
O=C(Nc1ccc(Cl)cc1)N(C1=NCCC1)c1ccc(OC(F)F)cc1	-1	x	x
O=C(CSc1nnnn1-c1ccccc1)Nc1nsc(-c2ccc(Cl)cc2)n1	6	65*	58*
COc1cc(-c2nn3c(COc4ccccc4)nnc3s2)cc(OC)c1OC	-22	71*	29
S=c1nc(C2CC2)[nH]c2ccccc12	-9	84*	69*
CCOC(=O)c1cnn(-c2nc(SC)nc3sc4c(c23)CCC4)c1N	13	55*	x
Cc1noc(C)c1S(=O)(=O)N1CCC(C(=O)N2CCC(N3CCCCC3)CC2)CC1	x	-5	x
SMILES	RmlC RmlD mix	HIV RNase H inh-1	HIV RNase H inh-2
CN1CCN(c2ccccc2NC(=O)C(Cc2ccccc2)n2cccc2)CC1 (stereo not drawn)	-15	-11	x
COc1ccc(N(CC(=O)NN=C2CCCCCCC2)S(=O)(=O)c2ccccc2)cc1	4	x	x
CCn1cc(C(=O)NCc2ccco2)c(=O)c2cc(S(=O)(=O)N3CCc4ccccc4C3)ccc21	0	65*	63*
CCOC(=O)c1c(NC(=O)c2csc(C)c2)sc(C(C)=O)c1C	x	-11	x
COc1ccc(-c2nnc(NC(=O)C3CCCO3)s2)cc1 (stereo not drawn)	-8	x	x
Cc1[nH]nc2c1C(c1cn[nH]c1-c1ccc(F)cc1)C(C#N)=C(N)O2 (stereo not drawn)	-10	2	x
CC(=O)Nc1sc2c(c1C#N)CCCC2	-33	x	x
CC(O)c1cccc(NC2=CC(=O)CC(C)(C)C2)c1 (stereo not drawn)	4	-5	x
CN1C(=O)N(C)C(=O)C(CCc2ccccn2)(CCc2ccccn2)C1=O	9	-8	x
CS(=O)(=O)N(CC(=O)N1CCc2ccccc2C1)Cc1ccccc1	11	x	x
O=c1oc2cc(O)ccc2c2ccccc12	-12	x	x
Cc1ccc2[nH]c3c(=O)n(CCN4CCOCC4)cnc3c2c1	7	x	x
C=CCc1c(C)[nH]c(=S)c(C#N)c1C	-13	77*	59*
COC(=O)/C=c1/sc2nc3ccccc3n2c1=O	7	-3	x
N=C1C(c2nc3ccccc3c(=O)[nH]2)=C(O)CN1CCc1ccccc1	64	75*	6
